High-throughput results deposited in PubChem BioAssay by National Center for Advancing Translational Sciences (NCATS).
ELG1 DNA repair – blocks ELG1-dependent DNA repair in HEK293T cells; HEK293T ELG1-luciferase reporter, luminescence, 16 h; DNA damage induced by 5-fluorouridine; Potency, µM (top dose mostly 46.1 µM), without a hit: at the top dose activity change, negative = inhibition, usual class: inhibitors; 330,000 tested, 2.3% active; AID 504467; note: % is set by controls: 0 for no effect and ±100 for the full control effect; nearly all actives have a fitted effect of over 55% in size
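Step one: seed 2,000 cells per well. Step two: pin-transfer compound or DMSO alongside 5-fluorouridine. Step three: incubate 16 hr, 37 °C, 5% CO2. Step four: add ONE-Glo, wait 30 min, read luminescence.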
ELG1 genotoxic – inducers of genotoxicity in HEK293T ELG1-luciferase cells; HEK293T ELG1-luciferase reporter, luminescence, 16 h; Potency, µM (top dose mostly 46 µM), for the others: top-dose activity change, positive = activation, actives largely listed as activators; 330,000 tested, 1.3% active; AID 504466; note: % of control where 0% means no effect; nearly all actives have a fitted effect of over 60% in size
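DMSO vehicle served as control against compound-treated ELG1-luciferase HEK293T cells; exposure lasted 16 hr at 37 °C and 5% CO2, followed by ONE-Glo luminescence detection after 30 min.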
FLuc modulator – counter-screen for miR-21 project: firefly luciferase inhibitors or activators. purified FLuc, Km substrates, luminescence inhibition. Potency, µM (series often up to 57.5 µM), for the others: at the highest dose activity change, negative = inhibition, actives largely listed as inhibitors. 360,000 tested, 6.9% active;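 note: plate controls were vehicle for no effect and reference inhibitor for full effect; nearly all actives have a fitted effect of over 55% in size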
Target sequence (P08659 whole entry, looked up): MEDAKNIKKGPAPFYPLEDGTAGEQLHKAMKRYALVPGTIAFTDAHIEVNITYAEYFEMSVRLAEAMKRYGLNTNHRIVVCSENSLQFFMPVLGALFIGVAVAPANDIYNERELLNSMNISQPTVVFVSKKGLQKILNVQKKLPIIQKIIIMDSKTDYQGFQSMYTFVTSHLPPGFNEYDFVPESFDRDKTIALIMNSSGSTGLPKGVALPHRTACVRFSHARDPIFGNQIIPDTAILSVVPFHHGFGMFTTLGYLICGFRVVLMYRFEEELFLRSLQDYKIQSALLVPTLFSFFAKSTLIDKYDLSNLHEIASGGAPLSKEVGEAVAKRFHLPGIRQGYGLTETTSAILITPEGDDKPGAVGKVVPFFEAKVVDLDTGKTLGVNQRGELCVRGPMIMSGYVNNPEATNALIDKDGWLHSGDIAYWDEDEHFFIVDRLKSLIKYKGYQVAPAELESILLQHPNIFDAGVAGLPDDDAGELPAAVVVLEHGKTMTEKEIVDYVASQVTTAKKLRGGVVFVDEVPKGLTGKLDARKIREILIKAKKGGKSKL
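Purified P. pyralis luciferase, 10 nM final, with Km-level 10 uM D-luciferin and 10 uM ATP in 50 mM Tris acetate pH 7.5, 10 mM Mg acetate, 0.01% Tween-20, 0.05% BSA; 6-point qHTS titration about 60 µM downward; luminescence read.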
Rab9 prom act – activators of Rab9 promoter; AID 485297; Huh7 Rab9 promoter-luciferase reporter, luminescence, 24 h; Potency, µM (top dose mostly 9.22 µM), for inactives: top-dose activation, negative = inhibition, hits mostly activators; 320,000 tested, 2.8% active; note: % of control where 0% means no effect; nearly all actives have a fitted effect of over 60% in size
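Rab9 promoter-driven luciferase in stably transfected Huh7 cells; 1500 cells/well rested 2 h, exposed to compound in DMSO for 24 h at 37 °C, 5% CO2. Luminescence read 10 min after adding luciferase reagent at ambient temperature.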
NPC1 prom act – activators of NPC1 promoter. 320,000 tested, 2.4% active. Huh7 NPC1 promoter luciferase reporter, 24 h. Potency, µM (series often up to 9.22 µM), inactives show at the top dose activation, most hits filed as activators; note: % of control where 0% means no effect; nearly all actives have a fitted effect of over 60% in size
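Luminescence from an NPC1 promoter-driven luciferase reporter in stably transfected Huh7 cells was measured after 24 h compound treatment at 37 °C, followed by 10 min ambient incubation with luciferase detection reagent.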
SMN2 splice enh – enhancers of SMN2 splice variant expression | HEK293 SMN2-luciferase splicing reporter, luminescence, 30-36 h | Potency, µM (series often up to 46.1 µM), for the others: top-dose activity change, positive = activation, actives largely listed as activators | 210,000 tested, 2.8% active; note: % of control where 0% means no effect; nearly all actives have a fitted effect of over 55% in size
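HEK293 cells carry an SMN2 minigene-luciferase reporter in which exon 7 inclusion puts luciferase in frame. Cells were seeded at 2000 cells/well, attached for 10-12 hours, then exposed to compounds for 30-36 hours at 37C before ONE-Glo luminescence.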
Starred values were filed as active, the others as inactive; [ ] = another dose, or the depositor's remark. Compounds with a hit are over-represented: about 9.3% of the library has one in this group of screens. Calls come from the whole dose curve; as a rule, active = well fitted curve in the direction sought with a large enough effect; inconclusive = small, poorly fitted or top-dose-only effect, or another doubt; inactive = no such curve, though single readings can be large; an effect the other way counts as inactive or inconclusive. Potency is the fitted concentration of half-maximal effect.

Results for CCOc1ccc(NC(=O)c2ccc3c(c2)CCN3S(C)(=O)=O)cc1 ?
ELG1 DNA repair: -8%; ELG1 genotoxic: -3%; FLuc modulator: -8%; Rab9 prom act: 0%; NPC1 prom act: 1%

What do the screens show for `CNC(=O)c1c(I)c(C(=O)NCC(=O)Nc2c(I)c(C(=O)O)c(I)c(C(=O)NCCO)c2I)c(I)c(N(C)C(C)=O)c1I`?
ELG1 DNA repair: 18%; ELG1 genotoxic: -10%; FLuc modulator: -2%; Rab9 prom act: -1%; NPC1 prom act: -5%; SMN2 splice enh: 3%[20.6 µM]

What do the screens show for `CCC(C)(C)c1ccc(OCC(=O)Nc2ccncc2)cc1`?
ELG1 DNA repair: 6%; ELG1 genotoxic: -1%; FLuc modulator: 7.6µM*; Rab9 prom act: -3%; NPC1 prom act: 0%

How did CCOC(=O)c1c(C)[nH]c(C(=O)COC(=O)C2(C)CC2(Cl)Cl)c1C (configuration not stated) do in these assays?
ELG1 DNA repair: -19%; ELG1 genotoxic: inconclusive; FLuc modulator: 13µM*; Rab9 prom act: 3.2µM*; NPC1 prom act: inconclusive; SMN2 splice enh: -8%

What do the screens show for `Cc1ccccc1-c1nc2ccccc2[nH]1`?
ELG1 DNA repair: inconclusive; ELG1 genotoxic: inconclusive; FLuc modulator: 17µM*; Rab9 prom act: inconclusive; NPC1 prom act: inconclusive; SMN2 splice enh: 11µM*

How did COc1cccc(OCc2cc(C(=O)N(C)Cc3nccn3C)no2)c1 do in these assays?
ELG1 DNA repair: inconclusive; ELG1 genotoxic: inconclusive; FLuc modulator: 19µM*; Rab9 prom act: 1.8µM*; NPC1 prom act: 2.8µM*

What do the screens show for `O=C(Nc1nc(-c2cccs2)cs1)c1ccco1`?
ELG1 DNA repair: inconclusive; ELG1 genotoxic: 10µM*; FLuc modulator: 8.5µM*; Rab9 prom act: 3.2µM*; NPC1 prom act: 4µM*; SMN2 splice enh: 13µM*

Results for CCC1CCc2sc(C(=O)NC3CCN(Cc4ccccc4)CC3)cc2C1 (configuration not stated) ?
ELG1 DNA repair: -15%; ELG1 genotoxic: inconclusive; FLuc modulator: -9%; Rab9 prom act: -7%; NPC1 prom act: -8%

What do the screens show for `O=C(/C(Cl)=C/Nc1ccc(Br)cn1)C(F)(F)F`?
ELG1 DNA repair: inconclusive; ELG1 genotoxic: -1%; FLuc modulator: -7%; Rab9 prom act: 18%; NPC1 prom act: 2%; SMN2 splice enh: 10%

Results for c1csc(-c2nc3ccccc3s2)c1 ?
ELG1 DNA repair: inconclusive; ELG1 genotoxic: inconclusive; FLuc modulator: 2.7µM*; Rab9 prom act: 3.5µM*; NPC1 prom act: 2.5µM*

Results for COc1ccc(NC(=O)c2[nH]c(C)c(C(C)=O)c2C)cc1Cl ?
ELG1 DNA repair: inconclusive; ELG1 genotoxic: 6%; FLuc modulator: inconclusive; Rab9 prom act: inconclusive; NPC1 prom act: 17%; SMN2 splice enh: 12%

How did FC(F)(F)COc1ccc(-n2ccnc2)nn1 do in these assays?
ELG1 DNA repair: 7%; ELG1 genotoxic: 0%; FLuc modulator: 1%; Rab9 prom act: -12%; NPC1 prom act: -2%; SMN2 splice enh: -17%

Results for CCc1nnc(NC(=O)c2ccc(COc3ccccc3)o2)s1 ?
ELG1 DNA repair: 23%; ELG1 genotoxic: 16%; FLuc modulator: -13%; Rab9 prom act: 3%; NPC1 prom act: 2%; SMN2 splice enh: -2%

How did CCC/C(C)=C/c1ccc(CC)cn1 do in these assays?
ELG1 DNA repair: inconclusive; ELG1 genotoxic: 0%; FLuc modulator: 9.5µM*; Rab9 prom act: 0%; NPC1 prom act: 1%

Results for O=C1c2ccccc2NC(c2ccc(-c3cccs3)o2)N1O (configuration not stated) ?
ELG1 DNA repair: inconclusive; ELG1 genotoxic: inconclusive; FLuc modulator: 12µM*; Rab9 prom act: 1%; NPC1 prom act: 10%

What do the screens show for `CCCCCN(C(=O)CCC(=O)OCC(=O)c1ccc(CCC)cc1)c1c(N)n(CCCC)c(=O)[nH]c1=O`?
ELG1 DNA repair: -7%; ELG1 genotoxic: -6%; FLuc modulator: 2.7µM*; Rab9 prom act: -1%; NPC1 prom act: 1%

Results for COc1ccc(Cn2c(=O)cc(N)n(-c3ccccc3C)c2=O)cc1 ?
ELG1 DNA repair: inconclusive; ELG1 genotoxic: 2%; FLuc modulator: -3%; Rab9 prom act: -18%; NPC1 prom act: -25%

What do the screens show for `COc1ccc2c(C(=O)NCc3ccc4c(c3)OCO4)c(-c3ccc(S(C)(=O)=O)cc3)sc2c1`?
ELG1 DNA repair: inconclusive; ELG1 genotoxic: 1%

What do the screens show for `CCOc1ccc2nc(NC(=O)C3CCCN(S(=O)(=O)c4cccc5nonc45)C3)sc2c1` (configuration not stated)?
ELG1 DNA repair: 23µM*; ELG1 genotoxic: -7%; FLuc modulator: inconclusive; Rab9 prom act: -6%; NPC1 prom act: 0%; SMN2 splice enh: -8%

What do the screens show for `Cc1ccc(O)c(NC(=O)c2noc3c2CCc2ccccc2-3)c1`?
ELG1 DNA repair: inconclusive; ELG1 genotoxic: 23µM*; FLuc modulator: 5%; Rab9 prom act: inconclusive; NPC1 prom act: inconclusive; SMN2 splice enh: -51%

How did COc1ccc(C(=O)N/N=C\c2coc3ccc(Cl)cc3c2=O)cc1 do in these assays?
ELG1 DNA repair: inconclusive; ELG1 genotoxic: -20%; FLuc modulator: -2%; Rab9 prom act: 8%; NPC1 prom act: -2%

How did COc1ccc(NC(=O)c2ccco2)cc1S(=O)(=O)N1CCCCC1 do in these assays?
ELG1 DNA repair: 0%; ELG1 genotoxic: 1%; FLuc modulator: -1%; Rab9 prom act: 0%; NPC1 prom act: 0%

Results for O=C1c2cccnc2C(=O)N1Cc1ccc(F)cc1S(=O)(=O)NCc1ccco1 ?
ELG1 DNA repair: 19%; ELG1 genotoxic: 3%; FLuc modulator: 3%; Rab9 prom act: -2%; NPC1 prom act: -4%

Results for CC(=O)c1ccccc1OC(=O)COc1ccc(Cl)cc1C ?
ELG1 DNA repair: 9%; ELG1 genotoxic: 2%; FLuc modulator: 17µM*; Rab9 prom act: 2%; NPC1 prom act: -4%; SMN2 splice enh: 0%

What do the screens show for `Cc1ccc(OCC(=O)c2cc(C)n(C)c2C)c([N+](=O)[O-])n1`?
ELG1 DNA repair: inconclusive; ELG1 genotoxic: inconclusive; FLuc modulator: inconclusive; Rab9 prom act: inconclusive; NPC1 prom act: 14%; SMN2 splice enh: inconclusive

How did O=C1CN(c2ccccc2)C(=S)N1C(=O)c1ccc(Br)cc1 do in these assays?
ELG1 DNA repair: inconclusive; ELG1 genotoxic: 18µM*; FLuc modulator: 12µM*; Rab9 prom act: 3.2µM*; NPC1 prom act: 2.2µM*

How did CCOc1cc(CNC(=O)c2cc(-c3ccccc3)n[nH]2)cc(OCC)c1OCC do in these assays?
FLuc modulator: -16%

How did COc1cccc2cc(C(=O)Nc3cccc(C)n3)c(=O)oc12 do in these assays?
ELG1 DNA repair: inconclusive; ELG1 genotoxic: 2.3µM*; FLuc modulator: 0.21µM*; Rab9 prom act: inconclusive; NPC1 prom act: 22%; SMN2 splice enh: -8%
